# Values joined by “and” are separate entries in the source; they are usually repeats but may differ in a detail not shown here. Equal entries are not always repeated. A number with no mark means an inactive call. Inconclusive results are not listed. A call without a number means that no potency is given here. Active and inactive are the calls of the source. Calls come from the whole dose curve; as a rule, active = well fitted curve in the direction sought with a large enough effect in the repeat runs; inconclusive = weak or mixed curves; inactive = no such curve, though single readings can be large; an effect the other way counts as inactive or inconclusive.
# What was measured:
# [1] = qHTS RealTime-Glo MT Cell Viability Assay in HepG2 cells - 40 hour (AID 1224870); note: nearly all actives have a fitted effect of over 50% in size
# Procedure, shortened: (§1)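 HepG2 cells (600/well) mixed with RealTime-Glo MT reagent, settled 5 h at 37 C/5% CO2 before compound addition. Nonlytic NanoLuc luminescence from viable-cell prosubstrate reduction read repeatedly during 40 h treatment at 37 C.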
# [2] = A CellTox Green Cytotoxicity Assay to monitor cytotoxicity in HEK293 cells - 40 hour (AID 1224871); note: nearly all actives have a fitted effect of over 45% in size; note: potency is the fitted concentration of half-maximal effect
# Procedure, shortened: (§2)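 Homogeneous no-lysis format: HEK293 cell suspension mixed with CellTox Green reagent, seeded, incubated 5 h at 37 C/5% CO2, then dosed by pintool with compound in DMSO.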
# [3] = qHTS RealTime-Glo MT Cell Viability Assay in HEK293 cells - 16 hour (AID 1224872); note: top concentration of the series differs between compounds; nearly all actives have a fitted effect of over 50% in size
# Procedure, shortened: (§3)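 Tox21 10K qHTS, HEK293, 600 cells/well, RealTime-Glo reagent co-dispensed with cells; 5 h preincubation, compound by pintool, 37 C, luminescence at 0–40 h.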
# [4] = qHTS RealTime-Glo MT Cell Viability Assay in HepG2 cells - 8 hour (AID 1224873); note: nearly all actives have a fitted effect of over 55% in size
# Procedure, shortened: as §1
# [5] = qHTS RealTime-Glo MT Cell Viability Assay in HEK293 cells - 40 hour (AID 1224874); settings: RealTime-Glo luminescence; max response: hits give low values; note: nearly all actives have a fitted effect of over 50% in size
# Procedure, shortened: (§4)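 Measured as luminescence from the same continuously cultured HEK293 wells at successive time points (0, 8, 16, 24, 32, 40 h) after compound addition. Reagent present from seeding; dosing at 5 h; incubation 37 C.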
# [6] = A CellTox Green Cytotoxicity Assay to monitor cytotoxicity in HEK293 cells - 24 hour (AID 1224875); note: nearly all actives have a fitted effect of over 45% in size; note: potency is the fitted concentration of half-maximal effect; for activity change: series mostly up to about 77 µM
# Procedure, shortened: as §2
# [7] = A CellTox Green Cytotoxicity Assay to monitor cytotoxicity in HepG2 cells - 16 hour (AID 1224876); note: nearly all actives have a fitted effect of over 45% in size; note: potency is the fitted concentration of half-maximal effect
# Procedure, shortened: (§5)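 Fluorescent DNA-binding dye, 600 HepG2 cells/well, 5 h preincubation then compound in DMSO; same plates read at 0–40 h, 37 C.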
# [8] = qHTS RealTime-Glo MT Cell Viability Assay in HepG2 cells - 32 hour (AID 1224877); note: nearly all actives have a fitted effect of over 55% in size
# Procedure, shortened: (§6)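 Cells + NanoLuc/prosubstrate dispensed (600 cells/well) → 5 h at 37 C/5% CO2 → compounds in DMSO transferred → 40 h incubation at 37 C, luminescence read at 0, 8, 16, 24, 32, 40 h.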
# [9] = A CellTox Green Cytotoxicity Assay to monitor cytotoxicity in HepG2 cells - 24 hour (AID 1224878); note: nearly all actives have a fitted effect of over 45% in size; note: potency is the fitted concentration of half-maximal effect
# Procedure, shortened: as §5
# [10] = A CellTox Green Cytotoxicity Assay to monitor cytotoxicity in HepG2 cells - 40 hour (AID 1224879); note: nearly all actives have a fitted effect of over 40% in size; note: potency is the fitted concentration of half-maximal effect
# Procedure, shortened: as §5
# [11] = qHTS RealTime-Glo MT Cell Viability Assay in HEK293 cells - 0 hour (AID 1224880)
# Procedure, shortened: as §4
# [12] = A CellTox Green Cytotoxicity Assay to monitor cytotoxicity in HEK293 cells - 32 hour (AID 1224881); note: nearly all actives have a fitted effect of over 40% in size; note: potency is the fitted concentration of half-maximal effect
# Procedure, shortened: as §2
# [13] = A CellTox Green Cytotoxicity Assay to monitor cytotoxicity in HepG2 cells - 0 hour (AID 1224882); note: nearly all actives have a fitted effect of over 35% in size; note: potency is the fitted concentration of half-maximal effect
# Procedure, shortened: as §5
# [14] = A CellTox Green Cytotoxicity Assay to monitor cytotoxicity in HepG2 cells - 32 hour (AID 1224883); note: nearly all actives have a fitted effect of over 50% in size; note: potency is the fitted concentration of half-maximal effect
# Procedure, shortened: as §5
# [15] = A CellTox Green Cytotoxicity Assay to monitor cytotoxicity in HEK293 cells - 8 hour (AID 1224884); note: nearly all actives have a fitted effect of over 35% in size; note: potency is the fitted concentration of half-maximal effect
# Procedure, shortened: as §2
# [16] = qHTS RealTime-Glo MT Cell Viability Assay in HepG2 cells - 16 hour (AID 1224885); note: nearly all actives have a fitted effect of over 50% in size
# Procedure, shortened: as §6
# [17] = qHTS RealTime-Glo MT Cell Viability Assay in HEK293 cells - 24 hour (AID 1224886)
# Procedure, shortened: as §3
# [18] = qHTS RealTime-Glo MT Cell Viability Assay in HEK293 cells - 8 hour (AID 1224887)
# Procedure, shortened: as §4
# [19] = A CellTox Green Cytotoxicity Assay to monitor cytotoxicity in HEK293 cells - 16 hour (AID 1224888); note: nearly all actives have a fitted effect of over 35% in size; note: potency is the fitted concentration of half-maximal effect
# Procedure, shortened: as §2
# [20] = qHTS RealTime-Glo MT Cell Viability Assay in HepG2 cells - 0 hour (AID 1224889); note: nearly all actives have a fitted effect of over 50% in size
# Procedure, shortened: as §6
compound,measurement,setting,value
NCCc1cnc[nH]1,Potency,[1],inactive
same,Potency,[2],inactive
same,Potency,[3],inactive
same,Potency,[4],inactive
same,max response,[5],-0.307%
same,Potency,[6],inactive
same,Potency,[7],inactive
same,Potency,[8],inactive
same,Potency,[9],inactive
same,Potency,[10],inactive
same,Potency,[11],inactive
same,Potency,[12],inactive
same,Potency,[13],inactive
same,Potency,[14],inactive
same,Potency,[15],inactive
same,Potency,[16],inactive
same,Potency,[17],inactive
same,Potency,[18],inactive
same,Potency,[19],inactive
same,Potency,[20],inactive
CCCN(CCC)CCc1cccc2c1CC(=O)N2,Potency,[1],inactive
same,Potency,[2],inactive
same,Potency,[3],inactive
same,Potency,[4],inactive
same,max response,[5],5.11%
same,Potency,[6],inactive
same,Potency,[7],inactive
same,Potency,[8],inactive
same,Potency,[9],inactive
same,Potency,[10],inactive
same,Potency,[11],inactive
same,Potency,[12],inactive
same,Potency,[13],inactive
same,Potency,[14],inactive
same,Potency,[15],inactive
same,Potency,[16],inactive
same,Potency,[17],inactive
same,Potency,[18],inactive
same,Potency,[19],inactive
same,Potency,[20],inactive
CC(C)CCCC(C)N (stereo not given),Potency,[1],inactive
same,Potency,[2],inactive
same,Potency,[3],inactive
same,Potency,[4],inactive
same,max response,[5],5.83%
same,Potency,[6],inactive
same,Potency,[7],inactive
same,Potency,[8],inactive
same,Potency,[9],inactive
same,Potency,[10],inactive
same,Potency,[11],inactive
same,Potency,[12],inactive
same,Potency,[13],inactive
same,Potency,[14],inactive
same,Potency,[15],inactive
same,Potency,[16],inactive
same,Potency,[17],inactive
same,Potency,[18],inactive
same,Potency,[19],inactive
same,Potency,[20],inactive
Cc1cccc(C)c1NC(=O)C(C)N (stereo not given),Potency,[1],inactive
same,Potency,[2],19 µM (active)
same,Potency,[3],inactive
same,Potency,[4],inactive
same,max response,[5],4.07%
same,Potency,[6],21.3 µM (active)
same,Potency,[7],21.3 µM (active)
same,Potency,[8],inactive
same,Potency,[9],21.3 µM (active)
same,Potency,[10],23.9 µM (active)
same,Potency,[11],inactive
same,Potency,[12],19 µM (active)
same,Potency,[13],21.3 µM (active)
same,Potency,[14],21.3 µM (active)
same,Potency,[15],19 µM (active)
same,Potency,[16],inactive
same,Potency,[17],inactive
same,Potency,[18],inactive
same,Potency,[19],19 µM (active)
same,Potency,[20],inactive
CO[Si](CCCOCC1CO1)(OC)OC (stereo not given),Potency,[1],inactive
same,Potency,[2],inactive
same,Potency,[3],inactive
same,Potency,[4],inactive
same,max response,[5],0.892% and 6.22%
same,Potency,[6],inactive
same,Potency,[7],inactive
same,Potency,[8],inactive
same,Potency,[9],inactive
same,Potency,[10],inactive
same,Potency,[11],inactive
same,Potency,[12],inactive
same,Potency,[13],inactive
same,Potency,[14],inactive
same,Potency,[15],inactive
same,Potency,[16],inactive
same,Potency,[17],inactive
same,Potency,[18],inactive
same,Potency,[19],inactive
same,Potency,[20],inactive
COc1ccc2c(c1)c(CC(=O)OCC(=O)O)c(C)n2C(=O)c1ccc(Cl)cc1,Potency,[1],inactive
same,Potency,[2],inactive
same,Potency,[3],inactive
same,Potency,[4],inactive
same,max response,[5],5.11%
same,Potency,[6],inactive
same,Potency,[7],inactive
same,Potency,[8],inactive
same,Potency,[9],inactive
same,Potency,[10],inactive
same,Potency,[11],inactive
same,Potency,[12],inactive
same,Potency,[13],inactive
same,Potency,[14],inactive
same,Potency,[15],inactive
same,Potency,[16],inactive
same,Potency,[17],inactive
same,Potency,[18],inactive
same,Potency,[19],inactive
same,Potency,[20],inactive
Cc1cnc(NS(=O)(=O)c2ccc(N)cc2)nc1,Potency,[1],inactive
same,Potency,[2],inactive
same,Potency,[3],inactive
same,Potency,[4],inactive
same,max response,[5],2.61%
same,Potency,[6],inactive
same,Potency,[7],inactive
same,Potency,[8],inactive
same,Potency,[9],inactive
same,Potency,[10],inactive
same,Potency,[11],inactive
same,Potency,[12],inactive
same,Potency,[13],inactive
same,Potency,[14],inactive
same,Potency,[15],inactive
same,Potency,[16],inactive
same,Potency,[17],inactive
same,Potency,[18],inactive
same,Potency,[19],inactive
same,Potency,[20],inactive
COCCc1ccc(OCC(O)CNC(C)C)cc1 (stereo not given),Potency,[1],inactive
same,Potency,[2],inactive
same,Potency,[3],inactive
same,Potency,[4],inactive
same,max response,[5],1.31% and -8.11%
same,Potency,[6],inactive
same,Potency,[7],inactive
same,Potency,[8],inactive
same,Potency,[9],inactive
same,Potency,[10],inactive
same,Potency,[11],inactive
same,Potency,[12],inactive
same,Potency,[13],inactive
same,Potency,[14],inactive
same,Potency,[15],inactive
same,Potency,[16],inactive
same,Potency,[17],inactive
same,Potency,[18],inactive
same,Potency,[19],inactive
same,Potency,[20],inactive
Cc1cccn2c(=O)c(-c3nnn[nH]3)cnc12,"activity change, negative = cytotoxic",[1],2.03% [at 15.8 µM]
same,Potency,[2],inactive
same,"activity change, negative = cytotoxicity",[3],2% [at 15.8 µM]
same,"viability change, negative = cytotoxic",[4],-11% [at 15.8 µM]
same,max response,[5],1.37%
same,activity change,[6],"11.9% [at 15.8 µM, hits give high values]"
same,cytotoxicity increase,[7],6.14% [at 15.8 µM]
same,"activity change, negative = cytotoxic",[8],3.38% [at 15.8 µM]
same,cytotoxicity,[9],3.1% [at 15.8 µM]
same,cytotoxicity increase,[10],1.54% [at 15.8 µM]
same,"activity change, negative = cytotoxicity",[11],7.45% [at 15.8 µM]
same,Potency,[12],inactive
same,cytotoxicity,[13],0.312% [at 15.8 µM]
same,cytotoxicity increase,[14],2.82% [at 15.8 µM]
same,cytotoxicity increase,[15],9.95% [at 15.8 µM]
same,"activity change, negative = cytotoxic",[16],-6.35% [at 15.8 µM]
same,"activity change, negative = cytotoxicity",[17],2.84% [at 15.8 µM]
same,"activity change, negative = cytotoxicity",[18],-0.563% [at 15.8 µM]
same,activity change,[19],"17.3% [at 15.8 µM, hits give high values]"
same,"activity change, negative = cytotoxicity",[20],-3.79% [at 15.8 µM]
OCCCC1CCCCC1,Potency,[1],inactive
same,Potency,[2],inactive
same,Potency,[3],inactive
same,Potency,[4],inactive
same,max response,[5],11.3%
same,Potency,[6],inactive
same,Potency,[7],inactive
same,Potency,[8],inactive
same,Potency,[9],inactive
same,Potency,[10],inactive
same,Potency,[11],inactive
same,Potency,[12],inactive
same,Potency,[13],inactive
same,Potency,[14],inactive
same,Potency,[15],inactive
same,Potency,[16],inactive
same,Potency,[17],inactive
same,Potency,[18],inactive
same,Potency,[19],inactive
same,Potency,[20],inactive
C[N+](C)(C)CCCCCC[N+](C)(C)C,Potency,[1],inactive
same,Potency,[2],inactive
same,Potency,[3],inactive
same,Potency,[4],inactive
same,max response,[5],3.71% and 1.42%
same,Potency,[6],inactive
same,Potency,[7],inactive
same,Potency,[8],inactive
same,Potency,[9],inactive
same,Potency,[10],inactive
same,Potency,[11],inactive
same,Potency,[12],inactive
same,Potency,[13],inactive
same,Potency,[14],inactive
same,Potency,[15],inactive
same,Potency,[16],inactive
same,Potency,[17],inactive
same,Potency,[18],inactive
same,Potency,[19],inactive
same,Potency,[20],inactive
CC/C=C\CCOC(C)=O,Potency,[1],inactive
same,Potency,[2],inactive
same,Potency,[3],inactive
same,Potency,[4],inactive
same,max response,[5],-1.39%
same,Potency,[6],inactive
same,Potency,[7],inactive
same,Potency,[8],inactive
same,Potency,[9],inactive
same,Potency,[10],inactive
same,Potency,[11],inactive
same,Potency,[12],inactive
same,Potency,[13],inactive
same,Potency,[14],inactive
same,Potency,[15],inactive
same,Potency,[16],inactive
same,Potency,[17],inactive
same,Potency,[18],inactive
same,Potency,[19],inactive
same,Potency,[20],inactive

# — PubChem BioAssay (Tox21)
